In all, about 53,000 sequences went through this assay and about 3,700 (7%) were called active.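 The calls were made as follows: active = gene knockdowns whose robust z-score for IL-1 alpha signal is at least 2 or at most -2, so actives lie on both sides; inactive = the rest.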 Shown is part of a subset that was picked to be rich in actives.

The experiment can be described thus: Components of the Cytosolic LPS Sensing Pathway: Gene Identification via Genome-wide siRNA Screen.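 Also: robust z of the log signal after scaling to non-targeting control siRNA wells of the plate.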 Conditions: RAW264.7 macrophages, IL-1a HTRF, actives lie on both sides, screened at 100 nM (by protocol), cells primed 5 h with Pam3CSK4 first. The method in brief: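 RAW264.7 mouse macrophages reverse-transfected with single siRNAs (100 nM final) for 48h, primed with Pam3CSK4 for 5 hours, then transfected with LipidA for 24 hour. Supernatant IL-1a read by HTRF; values normalized to negative-control median, log-transformed robust z-scores.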
A general note: In TR-FRET formats the signal depends on donor and acceptor labels being close together.
For GGCCCGUCACAUGAAGAAGTT against Ip6k3, the z-score is 0.238 (inactive).
For GGUUUUUGUGGAAAUGUGGTT against Smpd4 the value was -2.58 (active); for GGAAAUGAGCCAGGAUGGUTT against Cdca4, 0.0601 (inactive).
With CGGUUAGAGCAUUAAGUUCTT against Lias, the z-score is 0.817 (inactive).
For GCCAGAGUACCACAUUAGUTT against Pcdhga4 the value was 0.921 (inactive); for GGUGCGUCCUGAAAUCAUCTT against Txndc12, -2.52 (active); for “GGCCUGAAGCAGCUUAUCUTT against Chad”, -1.56 (inactive).
Consider GGAUUAAAUGGUGGUGGAGTT against Dnajb6, for which the z-score was -1.1 (inactive).
As for GCAGAAGUCGAGCUAUGUUTT against Zfp365, the figure is -1.21 (inactive).
As for GGUGGUCUACUUAGGUUUATT against Sc5d, the figure is 0.63 (inactive); as for GCCCGUGUGUAAGUGCAAATT against Wfikkn2, 2.25 (active); as for CCAUAAAAACCAGAGAAAUTT against Plekhf2, -0.778 (inactive).
For GGUAACAUCUCCAUCAGCCTT against Nxph3 the value was 0.34 (inactive).
Take CCUCUUUGGGACUAUAGACTT against Olfr1357: the z-score was -0.378 (inactive).
Consider GGAAAUAUAUGUCAUGUCATT against Nars, for which the z-score is 2.37 (active).
As for AAACUUGGCGUAUCAGGAATT against Gm3696, the figure is -1.45 (inactive); as for CCAUACACAUGUAAUUCUCTT against Zmat3, -0.159 (inactive).
For CCUGAUUAUUCUGAGAAAUTT against Adsl the value was 1 (inactive); for GGCUUCCUCAAGAACUUUCTT against Acly, 0.0643 (inactive).
For GGUUAUAGGAAGGAAUUGCTT against Krt90 the value was 2.58 (active); for GGGAUUCCACGGAUACUGUTT against Rnase13, -0.858 (inactive).
With GGAAUACCAUGUUACAAUUTT against Reln, the z-score was 0.816 (inactive).
With UCCACUUCACUAAUCCUGUTT against Vmn2r43, the z-score was -2.52 (active).
For GGUAUAUCCCUCACAAAAGTT against Dnah2, the z-score was -1.69 (inactive).
For GGCAAGAAAAACACUUUAUTT against Parp3 the value was 1.85 (inactive).
On to GGACAGCACAAUUACCUUUTT against Nr3c1, for which the z-score was -0.299 (inactive).
For GGUGAUGUCCUAUUUCAAATT against Erp27 the value was 0.302 (inactive).
Consider GGAAAGUACCCUAGGAGUUTT against 4921509C19Rik, for which the z-score is -1.6 (inactive).
As for CGAGAAUACAUUGAGGAGUTT against Hook2, the figure is 0.926 (inactive); as for GGAUGGUCACGGAAGUUCUTT against Lmf2, 2.36 (active); as for GGUUGACAACACAUCUGCUTT against Ugt2b34, -0.766 (inactive).
Consider GGAUCCCAUUAGAAAGAAATT against Cbx2, for which the z-score was 0.316 (inactive).
As for CGGCGAUGGAAAAAAAUUUTT against Tmem178, the figure is 1.04 (inactive); as for GCUUGUCAAGUUUGUGAGCTT against Sec14l4, -0.0652 (inactive).
In the case of GGCUCUGGUCCAAGAAAUGTT against C4b, the z-score was -0.176 (inactive).
Turning to “GGAUUACCGGCAGCUGGAATT against Dnm1”, the z-score was 2.24 (active).
For CCGAAUCGUCCUAAACCAATT against Cyp11a1 the value was 0.284 (inactive).
As for GGAAGAUACAAGUCUUUUUTT against Akap12, the figure is 1.85 (inactive); as for GAUCUGGUAUGUUUGUGACTT against Olfr1414, -1.14 (inactive); as for GGAUCAUUGACAGUGAAUATT against Blk, -1.35 (inactive).
As for GAGGUCAUUAUACCAUUGGTT against Tuba3b, the figure is 0.554 (inactive); as for GGAAUGGAUAAAAACAUUGTT against Tank, 1.27 (inactive); as for GGAAUGUCGAAGAAAAUGCTT against Adam15, -0.197 (inactive).
Take GGCAGUAGCCUUGUCUGUCTT against Prrx2: the z-score is -1.42 (inactive).
For GGUCCACAAUGGCAUCAUATT against Elf4, the z-score was 2.13 (active).
For CCACUCAAGAUCGAUACCUTT against Fgd1 the value was 0.167 (inactive).
For GGACGAUGGUUCCUGAAAATT against Snap91 the value was -1.39 (inactive).
GCUAGCAAGUGAGAUGGAGTT against Mbd3l1: the z-score was 1.58 (inactive).
Regarding GGGUACGUUCAAGUGCUUCTT against Agtpbp1, the z-score was 1.74 (inactive).
For GCCUGAUCGAUACGUGAUCTT against Naaladl1 the value was 3.35 (active); for GGAUUUGCCUACACAUAUGTT against Nqo1, 0.362 (inactive).
Regarding GGGCUUAAGCUUUGAGGGUTT against Foxs1, the z-score is 0.213 (inactive).
Consider GCGGAUUUACACCUUAUCUTT against Bpi, for which the z-score was -1.15 (inactive).
On to GGUUCUAUAGGGCUCCGAATT against Tmem179b, for which the z-score is 4.23 (active).
For GGUUGGAUACUCGUCUUCATT against Olfr421-ps1 the value was 1.16 (inactive).
Turning to UCAACUCAAACUAUGUCGATT against Hoxb4, the z-score is -0.172 (inactive).
For GGAUUUCAAAUGGAAACAATT against Vmn1r45, the z-score was -1.15 (inactive).
For CCCGGGUCUUUGAUAUCUUTT against Evi5l the value was 2.03 (active); for GGACAAGUAUGAAUGUCUATT against Ptk2b, 1.25 (inactive).
As to CCUCAACUCCCUGUCACACTT against Rnaseh2a, the z-score was 0.944 (inactive).
For CCGUAGACUCGGUGAAGCUTT against Plpbp the value was -0.143 (inactive).
As for GGAGGAAUACCAGGAAUACTT against Sncb, the figure is 0.33 (inactive); as for GCAGUUGACAUUUACUCUCTT against Nol10, 2.36 (active).
In the case of CCUUGUUGCUCUGUCGAUCTT against Grina, the z-score is 0.0669 (inactive).
For CCAUUGGAGGAUAAGUUUUTT against Mtm1 the value was -0.0988 (inactive); for GGAACAAAGAAGUCAAAGATT against Olfr16, -0.765 (inactive).
As to GGUUUUGGGCAAAAUUGAGTT against Edf1, the z-score was -0.899 (inactive).
For GGAACACAAUAGUACAUACTT against Slc2a4 the value was 3.98 (active).
For CCAAACCUAUUCUGAGAUGTT against Klrg2 the value was -0.0403 (inactive).
For GGUUCACGGUUUAUAAAGUTT against Sgk3 the value was -0.652 (inactive).
As to GGUAACAACUUUUAAGCCUTT against Prps2, the z-score was -0.318 (inactive).
For GGUUAAUAUUAGCAUCGUCTT against Zdhhc23 the value was 0.908 (inactive).
As for GGCCGCCCUAAAAAGAAGCTT against Olfr95, the figure is 1.29 (inactive).
As for CCUAAGGAAGAUAAACCGGTT against Sh2d7, the figure is -2.43 (active); as for GCAUAUGGAGCAACUUGCUTT against Dsg1c, -1.17 (inactive).
On to GGAUGUCUCGGAACUAAGGTT against Med28, for which the z-score is -0.571 (inactive).
As for AAUUGAAGACUGUAAAUACTT against Sst, the figure is 1.83 (inactive); as for GGCUAUUAACAUCUCAGUUTT against Rhbdd1, 0.0309 (inactive).
As for CGAACCCUAGCGGAAAUUGTT against Nono, the figure is -1.54 (inactive); as for GGCUCUGACCAAGAAUGAUTT against Cpsf1, 1.27 (inactive); as for CCAACAUCGAGCUAGCCACTT against Psma5, -2.28 (active).
For CGCAGACAAGAAAUGAAGGTT against Hnf4aos the value was -1.98 (inactive); for GGAGUCUGCUCUCAUUCUUTT against Slc30a1, -0.214 (inactive).
Regarding GGAGAUGGCACAGUCAGUCTT against Slc22a8, the z-score was -0.338 (inactive).
GGCUUGUACUACCAUGACATT against Rasgef1b: the z-score is -2.76 (active).
For CCCACAUCCCUAAGUUGUGTT against Kash5, the z-score is 1.55 (inactive).
For CCAGAGUACAGUGUAGUCATT against Hspb6 the value was 0.508 (inactive).
Take GCUCAUGAUCAUAUCAUGATT against 1810055G02Rik: the z-score was 0.647 (inactive).
Regarding GGGUAAGAGUUACAGAAUATT against Serpinb8, the z-score is -0.0947 (inactive).
For GCCUCCUAUCCUGGGAAGATT against Prss3 the value was 2.54 (active).
For GCAUAGUCUUGUUAACCAGTT against Poldip3 the value was -0.689 (inactive); for “GGAGAGAAAAAAGUCUCUCTT against Olfr66”, 2.55 (active); for GGAUAUUCCCAAUUACAAGTT against Plxna3, -0.469 (inactive).
For GGCGAUAUUCUUAAUUAUCTT against Mfsd6 the value was 0.735 (inactive); for CCCAUCUUUGCAACAUAUCTT against Scgb2b20, -1.43 (inactive); for GGAUCAAAAAAAAACUGGATT against Sinhcaf, 1.19 (inactive).
For GGCCUUCUAUUUUGUCAAUTT against Limd1, the z-score was 0.403 (inactive).
For GGUUAAGUUCCUCUGGAACTT against Pnliprp2 the value was -0.0719 (inactive); for CCUUGCUACUCUGAUAACGTT against Tmeff1, 0.761 (inactive).
For GGUAAUAUUUCGUGCUUUATT against Lamb1 the value was 2.1 (active); for GGUAGUCUGAACACUCUAATT against Msto1, 0.427 (inactive).
For GGUGUGGACUAUGAUACCATT against Anxa9 the value was 0.984 (inactive); for CCUAUGUGCGUUCCAAGCATT against Eif5b, -0.432 (inactive); for CCCAAUCGGUUAAUUGUUGTT against Vcp, -2.37 (active).
Turning to CCAGAUUCCUCUUGGCCGATT against Spryd7, the z-score was 0.36 (inactive).
With GGAGAUGCUCAUUUUGAUUTT against Mmp8, the z-score is 1.76 (inactive).
As for GCGACAAGAGGCUUUAGCATT against Selenos, the figure is 0.692 (inactive).

The record behind these values is PubChem BioAssay AID1508600 (Functional Genomics Laboratory (NCATS/FGL), 2020).
